The values that follow come from the OligoGym collection.
Also: reference of the scale not given here.

The target of one assay is NMRAL1. In words: pooled miR-30 sensor sort-seq; sequence = guide strand. The following applies: shRNA.
TTGGCATCGTGCACGACCTTGC had a sensor-assay potency score (higher = more potent) of 0.214. The same measure, in the same setting: the figure for TTGATGTTCTCCAGGCCGCTGT is -0.625. On the same count and under the same terms, the same measure for TTTGCTGCCTTCTTCCTAGGGT: 0.121.

With TTCGTAGTCCTCAGGAGTCATC, the sensor-assay potency score (higher = more potent) is -1.71.

For TACTCCTCGGCCGTGTGCCTGC, the sensor-assay potency score (higher = more potent) is -0.836. For TCGGGTCACCACTCGAACCTTG, the sensor-assay potency score (higher = more potent) was -0.891. Still for that read-out and setting: the same measure for TAGTCCTCAGGAGTCATCTTGG: -0.467; for TTCTGCACCTTGCAGCCTCAGC: -0.852. The same measure, in the same setting: the figure for TTGGTCACGATGAAGGTGGCGT is -0.0574; for TAATTGGTCACGATGAAGGTGG it is -0.074.

Another assay concerns the target NMUR2. The assay is described as above. The following applies: shRNA.
The sequence TTGTTGACTGATTTTCTGCAGG yielded a sensor-assay potency score (higher = more potent) of -0.441. Still for that read-out and setting: the same measure for TTTGAATATTTGCATTCCCTTC: -0.976; for TTGAACACAGCAGCCAGGGATT: -1.59; for TTTGTCTTTCTTTAGTCTGAGT: -1.1. On to TAGTTTGTTCTTGACATCTGTT, for which the sensor-assay potency score (higher = more potent) is -0.227.

On to TTGTTCTTGACATCTGTTCACT, for which the sensor-assay potency score (higher = more potent) was -0.626.

For TTCTTGACATCTGTTCACTAGA, the sensor-assay potency score (higher = more potent) was -0.341.

TGGATCTTCTAGTTTCTGCTGG gave a sensor-assay potency score (higher = more potent) of 0.385. Same read-out and setting: the same measure for TTGACTGATTTTCTGCAGGGTC: -0.256. On the same count and under the same terms, the figure for TACATGAGTTGTAAGAGCCATT is -0.996; for TTGGGGACCTATATCTTCGGTC it is -0.773.

Regarding TTTCTTTAGTCTGAGTGCCATG, the sensor-assay potency score (higher = more potent) is -1.41.

The target in another assay is NODAL. Described as above. The note with it: shRNA.
TGGTGATCTAGGAGCACTCTGC had a sensor-assay potency score (higher = more potent) of -1.24. The same measure, in the same setting: the figure for TAAAGAACTCATGCACTTGTGC is 0.25; for TGTCTTTATGGTGATCTAGGAG it is -0.744; for TAACGTTTCAGCAGACTCTGGA it is 1.03. With TTTATGGTGATCTAGGAGCACT, the sensor-assay potency score (higher = more potent) was -0.921. Take TTTCAGCAGACTCTGGATGTAT: the sensor-assay potency score (higher = more potent) was -0.374. Same read-out and setting: the figure for TCTGCCATTATCCACATACAGC is -1.71.

TTATCCACATACAGCATGCTCA had a sensor-assay potency score (higher = more potent) of -0.807. Same read-out and setting: the same measure for ATGTATGCATGGTTGGTCGGAT: -0.818. On the same count and under the same terms, the figure for TGATCTAGGAGCACTCTGCCAT is -0.476; for TTCAGTAAAGAGAACATCCAGC it is 0.203. For the sequence TTGGAGAATACATGAAAGCTAT, the sensor-assay potency score (higher = more potent) is -0.351.

In the next assay the target is NOL7. Described as above. The following applies: shRNA.
In turn, AACTTATTTACAGTAGTCCTGT showed a sensor-assay potency score (higher = more potent) of -0.21. TTTCTGACCATCCACCGTCTTT displayed a sensor-assay potency score (higher = more potent) of -1.02.

Consider TTTTTGTACTTTAACTTTCTTG, for which the sensor-assay potency score (higher = more potent) is -0.529.

As for TTATTTACAGTAGTCCTGTTGG, the sensor-assay potency score (higher = more potent) is -0.0686. In the case of TTAGTCTGTGAAGCTGTGGTTA, the sensor-assay potency score (higher = more potent) was -0.246. TTCGATGAACAGCTCCTCGCGT gave a sensor-assay potency score (higher = more potent) of -0.6.
